Structures are written as SMILES. The panel holds about 83,000 compounds, 20% with a hit somewhere; the sample as a whole holds those more often.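 Assay: single dose, 48 h. Readout: percent growth (0 = no net growth; negative = cell death). Active: <10.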 Unmarked numbers belong to inactive results. The source made the active and inactive calls.

For one assay, the system named is MALME-3M melanoma. The assay can be described thus: NCI-60 one-dose screen, 48 h (100 = growth as untreated, 0 = no growth, -100 = all killed). The note with it: 10 µM unless noted.
Consider `COc1ccc(/C(C)=N/NS(=O)(=O)c2ccc(C)cc2)cc1OC`, for which the growth is 121%.

For the compound `C[C@@H]1C(=O)N(C[C@@H](Cc2ccccc2)NC(=O)OCc2ccccc2)[C@]1(Cc1ccccc1)C(=O)OCc1ccccc1`, the growth is 24.9%.

Turning to `NC(=Nc1ccc(N)cc1)C(N)=Nc1ccc(N)cc1`, the growth is 135%.

As to `N#Cc1c(NC(=O)c2ccccc2I)sc2c1CCCC2`, the growth was 60.9%.

Take `Cc1ccc(Nc2ccc(Nc3ccc(C)cc3S(=O)(=O)O)c3c2C(=O)c2ccccc2C3=O)c(S(=O)(=O)O)c1`: the growth is 101%.

On to `C=C1C(=O)O[C@H]2[C@H]1CC/C(Cn1cc(CNCCc3c[nH]c4ccc(Cl)cc34)nn1)=C\CC[C@@]1(C)O[C@@H]21`, for which the growth was 53.9%.

For `Cn1cc(Nc2nccc(-c3ccc(N4CCCC4)c(C#N)c3)n2)cn1`, the growth was 54.4%.

In the case of `CSc1ncc(C)c(Nc2ccc(Cl)cc2)n1`, the growth was 122%.

For the compound `COc1cc(/C=C2\C=C(c3ccccc3)N(CCc3ccccc3)C2=O)cc(OC)c1OC`, the growth was 50.1%.

For the compound `O=c1cc(-c2ccc(OCc3ccccc3)cc2)oc2c(I)c(OCc3ccccc3)cc(OCc3ccccc3)c12`, the growth is 107%.

With `CC(=O)Nc1nccs1`, the growth is 76.8%.

Regarding `N[C@H]1CCC[C@@H]1NCCCCN1C(=O)c2cccc3cccc(c23)C1=O`, the growth is 104%.

Regarding `N=C(N)c1ccc(-c2ccc(-c3ccc(Cl)cc3Cl)o2)nc1`, the growth is 90%.

For `O=C1N/C(=N/O)S/C1=C/c1cn(-c2ccccc2)nc1-c1ccccc1`, the growth is 141%.

As for `C[C@@H]1CC[C@@H]2[C@@H]1[C@H](OC(=O)c1ccc3ccccc3c1)[C@]1(C3CCCCC3)C[C@@H](OC(=O)CO)[C@@]2(C)O1`, the growth is 99.9%.

`CN(C)c1ccc(C#Cc2c(F)cccc2Cl)cc1`: the growth was 93.4%.

With `CCCN1CCN(c2ccc3nc(-c4ccc5nc(-c6cc(OC)c(OC)c(OC)c6)[nH]c5c4)[nH]c3c2)CC1`, the growth is 7.58% (active).

With `O=C(NCCOCCOCCOCCNC(=O)c1cc2c(o1)C(=O)c1ccccc1C2=O)NC12CC3CC(CC(C3)C1)C2`, the growth was -94.5% (active).

Take `COc1cc2c(cc1OC)-c1ccc3cc4c(cc3c1N(CCN(C)C)C2)OCO4`: the growth is 24.3%.

Take `O=C(NC(=S)Nc1ccc(-c2nc3ccccc3[nH]2)cc1)c1ccc2ccccc2c1`: the growth is -12% (active).

In the case of `CC[C@@H](C[C@H](CCO)c1ccccc1)c1cc2ccccc2o1`, the growth is 103%.

On to `NC(N)=N/N=C/c1ccc(Br)cc1`, for which the growth is 45%.

As for `CN(C)CCOC(=O)Nc1ccc(Cl)cc1`, the growth is 114%.

For `O=C(/C=C/C12c3ccccc3C(c3ccccc31)C1C(=O)N(c3ccc(Cl)cc3)C(=O)C12)c1ccccn1` (stereo not drawn), the growth was -52% (active).

With `OC(c1cccc(OCc2ccccc2)c1)c1nnc(-c2ccccc2)o1` (stereo not drawn), the growth was 92.1%.

`O=C1N(c2ccccc2)C(=S)N[C@]12[C@H](c1ccccc1)C1CCCN1[C@]21C(=O)NC2C=CC(Cl)=C[C@H]21` (stereo partly drawn): the growth was 97%.

As to `COC(=O)/C(=C\c1ccc(OC)cc1)C(=O)N1c2ccccc2Sc2ccccc21`, the growth is 32.9%.

As to `Cc1ccc(S(=O)(=O)Nc2sccc2-c2nc(-c3ccccc3)no2)cc1`, the growth was 94.4%.

Turning to `CCNCCNc1cc(-c2ccc(C(F)(F)F)cc2)c(C#N)c2nc3cc(Cl)c(Cl)cc3n12`, the growth was -77.9% (active).

Take `COc1ccc(/C=C(\C#N)n2nnc3ccccc32)cc1`: the growth is 44.1%.

As to `CC(C)n1nc(C#Cc2cccc3cc(-c4cccc(C(F)(F)F)c4)ncc23)c2c(N)ncnc21`, the growth is 93.1%.

As for `COC(=O)CNC(=O)C(=O)c1c(O)c(O)c(C(C)C)c2cc(C)c(-c3c(C)cc4c(C(C)C)c(O)c(O)c(C(=O)C(=O)NCC(=O)OC)c4c3O)c(O)c12`, the growth is 46.2%.

Take `NC(=O)c1c(NC(=O)c2ccc(C(F)(F)F)cc2Cl)sc2c1CCC(=O)C2`: the growth is -24.7% (active).

With `C[C@@H](C[C@H](CCOCc1cccnc1)c1ccccc1)c1cc2ccccc2o1`, the growth is 95.5%.

With `CCn1c(Sc2nnc(Nc3ccccc3)s2)nc2c1c(=O)n(C)c(=O)n2C`, the growth was 94.9%.

For the compound `Cc1cc(Cl)nc(N(CCCNc2ccnc3cc(Cl)ccc23)Cc2ccccn2)n1`, the growth is 73.2%.

Take `OC(CBr)c1ccnc2ccccc12` (stereo not drawn): the growth was 96.3%.

Turning to `COc1cc(C2C=C(c3cccc(NC(C)=O)c3)Nc3ncnn32)cc(OC)c1OC` (stereo not drawn), the growth was 25.6%.

Consider `CCCCOC(=O)c1ccc(NC(=O)C(C)N2CCOCC2)cc1` (stereo not drawn), for which the growth is 91.8%.

Another assay deals with MDA-MB-231 breast. The description is as above. The note with it: 10 µM unless noted.
With `COc1ccc(/C(C)=N/NS(=O)(=O)c2ccc(C)cc2)cc1OC`, the growth is 113%.

Turning to `C[C@@H]1C(=O)N(C[C@@H](Cc2ccccc2)NC(=O)OCc2ccccc2)[C@]1(Cc1ccccc1)C(=O)OCc1ccccc1`, the growth is 41.9%.

Take `NC(=Nc1ccc(N)cc1)C(N)=Nc1ccc(N)cc1`: the growth is 93.5%.

Turning to `N#Cc1c(NC(=O)c2ccccc2I)sc2c1CCCC2`, the growth is 54.7%.

As for `Cc1ccc(Nc2ccc(Nc3ccc(C)cc3S(=O)(=O)O)c3c2C(=O)c2ccccc2C3=O)c(S(=O)(=O)O)c1`, the growth is 95.6%.

Regarding `C=C1C(=O)O[C@H]2[C@H]1CC/C(Cn1cc(CNCCc3c[nH]c4ccc(Cl)cc34)nn1)=C\CC[C@@]1(C)O[C@@H]21`, the growth was 59.7%.

Turning to `Cn1cc(Nc2nccc(-c3ccc(N4CCCC4)c(C#N)c3)n2)cn1`, the growth was 63.9%.

For `CSc1ncc(C)c(Nc2ccc(Cl)cc2)n1`, the growth is 110%.

Turning to `COc1cc(/C=C2\C=C(c3ccccc3)N(CCc3ccccc3)C2=O)cc(OC)c1OC`, the growth is 5.9% (active).

For the compound `O=c1cc(-c2ccc(OCc3ccccc3)cc2)oc2c(I)c(OCc3ccccc3)cc(OCc3ccccc3)c12`, the growth is 110%.

For `CC(=O)Nc1nccs1`, the growth is 103%.

Take `N[C@H]1CCC[C@@H]1NCCCCN1C(=O)c2cccc3cccc(c23)C1=O`: the growth is 52.4%.

On to `N=C(N)c1ccc(-c2ccc(-c3ccc(Cl)cc3Cl)o2)nc1`, for which the growth was -38% (active).

For the compound `O=C1N/C(=N/O)S/C1=C/c1cn(-c2ccccc2)nc1-c1ccccc1`, the growth was 85.8%.

Regarding `C[C@@H]1CC[C@@H]2[C@@H]1[C@H](OC(=O)c1ccc3ccccc3c1)[C@]1(C3CCCCC3)C[C@@H](OC(=O)CO)[C@@]2(C)O1`, the growth was 63.1%.

Turning to `CN(C)c1ccc(C#Cc2c(F)cccc2Cl)cc1`, the growth was 66.2%.

`CCCN1CCN(c2ccc3nc(-c4ccc5nc(-c6cc(OC)c(OC)c(OC)c6)[nH]c5c4)[nH]c3c2)CC1`: the growth was 98.4%.

In the case of `O=C(NCCOCCOCCOCCNC(=O)c1cc2c(o1)C(=O)c1ccccc1C2=O)NC12CC3CC(CC(C3)C1)C2`, the growth was 18.5%.

For the compound `COc1cc2c(cc1OC)-c1ccc3cc4c(cc3c1N(CCN(C)C)C2)OCO4`, the growth is -2.8% (active).

Regarding `O=C(NC(=S)Nc1ccc(-c2nc3ccccc3[nH]2)cc1)c1ccc2ccccc2c1`, the growth was -18.6% (active).

In the case of `CC[C@@H](C[C@H](CCO)c1ccccc1)c1cc2ccccc2o1`, the growth was 98%.

Take `NC(N)=N/N=C/c1ccc(Br)cc1`: the growth is 38.1%.

On to `CN(C)CCOC(=O)Nc1ccc(Cl)cc1`, for which the growth was 93.8%.

As to `O=C(/C=C/C12c3ccccc3C(c3ccccc31)C1C(=O)N(c3ccc(Cl)cc3)C(=O)C12)c1ccccn1` (stereo not drawn), the growth is -16% (active).

Regarding `OC(c1cccc(OCc2ccccc2)c1)c1nnc(-c2ccccc2)o1` (stereo not drawn), the growth is 89.9%.

Regarding `O=C1N(c2ccccc2)C(=S)N[C@]12[C@H](c1ccccc1)C1CCCN1[C@]21C(=O)NC2C=CC(Cl)=C[C@H]21` (stereo partly drawn), the growth is 88.4%.

With `COC(=O)/C(=C\c1ccc(OC)cc1)C(=O)N1c2ccccc2Sc2ccccc21`, the growth is 54.2%.

As for `Cc1ccc(S(=O)(=O)Nc2sccc2-c2nc(-c3ccccc3)no2)cc1`, the growth was 101%.

Turning to `CCNCCNc1cc(-c2ccc(C(F)(F)F)cc2)c(C#N)c2nc3cc(Cl)c(Cl)cc3n12`, the growth is -73.2% (active).

Turning to `COc1ccc(/C=C(\C#N)n2nnc3ccccc32)cc1`, the growth is -14.5% (active).

For the compound `CC(C)n1nc(C#Cc2cccc3cc(-c4cccc(C(F)(F)F)c4)ncc23)c2c(N)ncnc21`, the growth is 59.8%.

As to `COC(=O)CNC(=O)C(=O)c1c(O)c(O)c(C(C)C)c2cc(C)c(-c3c(C)cc4c(C(C)C)c(O)c(O)c(C(=O)C(=O)NCC(=O)OC)c4c3O)c(O)c12`, the growth is -13.6% (active).

For `NC(=O)c1c(NC(=O)c2ccc(C(F)(F)F)cc2Cl)sc2c1CCC(=O)C2`, the growth was -55.3% (active).

Regarding `C[C@@H](C[C@H](CCOCc1cccnc1)c1ccccc1)c1cc2ccccc2o1`, the growth is 98.1%.

`CCn1c(Sc2nnc(Nc3ccccc3)s2)nc2c1c(=O)n(C)c(=O)n2C`: the growth is 97.8%.

On to `Cc1cc(Cl)nc(N(CCCNc2ccnc3cc(Cl)ccc23)Cc2ccccn2)n1`, for which the growth was 53.4%.

With `OC(CBr)c1ccnc2ccccc12` (stereo not drawn), the growth was 103%.

Take `COc1cc(C2C=C(c3cccc(NC(C)=O)c3)Nc3ncnn32)cc(OC)c1OC` (stereo not drawn): the growth was 16.4%.

With `CCCCOC(=O)c1ccc(NC(=O)C(C)N2CCOCC2)cc1` (stereo not drawn), the growth was 102%.
